Laboratory results: PubChem BioAssay AID504607 (Sanford-Burnham Center for Chemical Genomics, 2011)
Screen size: about 6,200 compounds; about 4,800 (77%) were called active.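 Rule for the calls: active = mean inhibition at 8 µM reaching about 37%, which flags the compound as non-specific (limit read from the data); inactive = the rest.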 The set was probably picked from earlier hits. The list is a sample of the results.

Assay: luminescence decrease from intact luciferase reporter – cell-based, single concentration, SaOS-2, counter-screen for Mdm2/MdmX interaction inhibitor project, confirmation (AID 504607);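 note: p53-null SaOS-2 cells with luciferase driven by a doxycycline-inducible promoter; compound on cells about two nights before reading with doxycycline added after day one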
Conditions: SaOS-2 full-length luciferase counterscreen, at 8 µM, active compounds read high

Row | SMILES | inhibition
1 | COc1ccc(NC(=O)c2cc(-c3cc(OC)c(OC)c(OC)c3)nc3ccccc23)c(OC)c1 | 58.2% (active)
2 | O=C(NC(=S)Nc1ccc2oc(=O)ccc2c1)c1ccc(-c2cccc(Cl)c2Cl)o1 | 68.2% (active)
3 | COC(=O)C1=C(Nc2ccc(C)cc2)C=C(C)C(C(=O)OC)C1c1ccc(F)cc1 (centres undefined) | 61.3% (active)
4 | NC(=O)c1sc2nc3c(c(-c4ccccc4)c2c1N)CCC3 | 43.5% (active)
5 | Cc1[nH]c(=O)c(C(=O)/C=C/c2ccccc2)c2c1CCCC2 | 53.3% (active)
6 | COc1ccccc1N1CCN(c2ncnc3sc(C)c(-c4ccccc4)c23)CC1 | 80.6% (active)
7 | Cc1nnc(N/N=C/c2ccccn2)[nH]c1=O | 20.6% (inactive)
8 | CCN(CC)c1ccc(/C=N/Nc2nc(C)cc(C)n2)c(O)c1 | 38.6% (active)
9 | Cc1nc(/N=C(\N)NC(=O)NC2CCCCC2)nc2ccccc12 | 34.4% (inactive)
10 | COc1ccc2[nH]c(=O)c(CN(Cc3cccnc3)S(=O)(=O)c3ccccc3F)cc2c1 | 56.2% (active)
11 | O=C(NNc1ccccc1Cl)C(O)(c1cccc(C(F)(F)F)c1)c1cccc(C(F)(F)F)c1 | 87.9% (active)
12 | NC(N)=Nc1nc(-c2ccccc2)c2cc(Cl)ccc2n1 | 53.4% (active)
13 | Cc1cc2cc3c(cc2nc1SCC(=O)Nc1c(C)cccc1C)CCC3 | 60.3% (active)
14 | Oc1c(CN2CCCC2)cc(COCc2ccccc2)c2cccnc12 | 32.2% (inactive)
15 | CC(Nc1nc(C(F)(F)F)nc2ccccc12)c1cccs1 (centres undefined) | 50.3% (active)
16 | Cc1ccccc1OCCOc1ccc([N+](=O)[O-])cc1/C=N/n1cnnc1 | 89% (active)
17 | N/C(=N\OC(=O)c1ccc2c(c1)OCO2)c1ccc(Br)cc1 | 137% (active)
18 | Oc1c(CN2CCN(c3ccc(F)cc3)CC2)cc(Cl)c2cccnc12 | 25.7% (inactive)
19 | COc1cc2c(cc1OC)C(C)N(S(=O)(=O)c1cnc(Cl)c(Cl)c1)CC2 (centres undefined) | 45.3% (active)
20 | COc1cccc2sc(N(CCCN(C)C)C(=O)C(c3ccccc3)c3ccccc3)nc12 | 24.8% (inactive)
21 | CSc1nnc(NC(=O)c2nc(S(=O)(=O)Cc3ccc(C)cc3)ncc2Cl)s1 | 49.9% (active)
22 | N=c1c2c(-c3ccccc3)c(-c3ccccc3)n(Cc3ccccc3)c2ncn1CCCO | 62% (active)
23 | OC(CNCC1CCCO1)Cn1c2ccc(Br)cc2c2cc(Br)ccc21 (centres undefined) | 52.2% (active)
24 | Cc1cccc(NC(=O)Nc2cccc(Oc3c(F)c(F)c(F)c(F)c3F)c2)c1 | 32.5% (inactive)
